Rows were chosen to be rich in hits. Some 7.5% of all compounds tested hit in one or more screens of this group.
Luc counter: Counterscreen for Luciferase (Kinase-Glo TM) Inhibition. Luciferin 4-monooxygenase (Photuris pensylvanica), Q27757. AID 1379, 2008. actives 0.28% (n = 200,000). Potency, µM (highest dose often 38.3 µM), without a hit: at the highest dose activity change, negative = inhibition, hits mostly inhibitors. Kinase-Glo luciferase, ATP luminescence, 8 min; further: on the % scale 0 is the no-effect control and ±100 the full control effect; nearly all actives have a fitted effect of over 60% in size
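Recombinant Kinase-Glo luciferase, 10 uM ATP (linear range), luciferin; imidazole pH 7.2 / KCl / MgCl2 / Tween / BSA buffer; 8 min RT; luminescence.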
ELG1 genotox: qHTS screen for small molecules that induce genotoxicity in human embryonic kidney (HEK293T) cells expressing luciferase-tagged ELG1 | HEK293T ELG1-luciferase reporter, luminescence, 16 h | Potency, µM (titrated, usually from 46 µM), inactives show at the highest dose activity change, positive = activation, hits mostly activators | actives 1.3% (n = 330,000) | AID 504466, 2011; further: % of control where 0% means no effect; nearly all actives have a fitted effect of over 60% in size
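ELG1-luciferase HEK293T cells, 2,000/well; compound pinned in; 16 hr, 37 °C, 5% CO2; ONE-Glo, 30 min RT; luminescence on CCD imager.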
Rab9 promoter act: qHTS Assay for Rab9 Promoter Activators; Huh7 Rab9 promoter-luciferase reporter, luminescence, 24 h; Potency, µM (top dose mostly 9.22 µM), inactives show top-dose activation, negative = inhibition, hits mostly activators; actives 2.8% (n = 320,000); further: % of control where 0% means no effect; nearly all actives have a fitted effect of over 60% in size
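Huh7 cells stably carrying Rab9 promoter–luciferase reporter, plated 1500 cells/well, compound added after 2 h and incubated 24 h at 37 °C; luciferase luminescence then read after 10 min with detection reagent.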
NPC1 promoter act: qHTS Assay for NPC1 Promoter Activators. Huh7 NPC1 promoter luciferase reporter, 24 h. Potency, µM (titrated, usually from 9.22 µM), for the others: at the highest dose activation, usual class: activators. actives 2.4% (n = 320,000). AID 485313, 2010; further: % of control where 0% means no effect; nearly all actives have a fitted effect of over 60% in size
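Stably transfected Huh7 (NPC1 promoter→luciferase), 1500 cells/well in Opti-MEM + 10% FBS, 2 h settle, then compound 24 h at 37 °C. Luminescence after 10 min with Amplite reagent.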
FLuc counter: qHTS profiling assay for firefly luciferase inhibitor/activator using purifed enzyme and Km concentrations of substrates (counterscreen for miR-21 project) | purified FLuc, Km substrates, luminescence inhibition | Luciferin 4-monooxygenase (Photinus pyralis), P08659 | Potency, µM (series often up to 57.5 µM), inactives show at the highest dose activity change, negative = inhibition, actives largely listed as inhibitors | AID 588342, 2011 | actives 6.9% (n = 360,000);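 further: plate controls were vehicle for no effect and reference inhibitor for full effect; nearly all actives have a fitted effect of over 55% in size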
Target sequence (P08659 whole entry, looked up): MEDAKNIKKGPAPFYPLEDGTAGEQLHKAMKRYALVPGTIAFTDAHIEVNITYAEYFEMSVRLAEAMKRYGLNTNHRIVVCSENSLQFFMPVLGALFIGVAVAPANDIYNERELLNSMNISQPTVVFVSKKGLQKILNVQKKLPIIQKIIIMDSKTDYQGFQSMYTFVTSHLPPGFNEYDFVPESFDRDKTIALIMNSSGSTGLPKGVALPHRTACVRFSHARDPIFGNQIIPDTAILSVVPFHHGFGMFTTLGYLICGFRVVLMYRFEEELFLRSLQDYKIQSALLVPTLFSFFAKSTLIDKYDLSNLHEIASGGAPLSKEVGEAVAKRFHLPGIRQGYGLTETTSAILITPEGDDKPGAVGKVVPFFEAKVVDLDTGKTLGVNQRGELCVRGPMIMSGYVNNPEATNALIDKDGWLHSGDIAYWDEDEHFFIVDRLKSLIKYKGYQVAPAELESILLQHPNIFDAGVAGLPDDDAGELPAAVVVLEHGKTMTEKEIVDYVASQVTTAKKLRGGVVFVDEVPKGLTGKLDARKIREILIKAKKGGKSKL
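Biochemical qHTS of compounds, final roughly 60 µM downward over six points, against 10 nM purified firefly luciferase using Km concentrations of substrates (10 uM D-luciferin, 10 uM ATP) in Tris acetate pH 7.5 buffer; luminescence output.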
SMN2 splice up: qHTS Assay for Enhancers of SMN2 Splice Variant Expression; Potency, µM (series often up to 46.1 µM), without a hit: top-dose activity change, positive = activation, actives largely listed as activators; actives 2.8% (n = 210,000); HEK293 SMN2-luciferase splicing reporter, luminescence, 30-36 h; further: % of control where 0% means no effect; nearly all actives have a fitted effect of over 55% in size
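HEK293 cells carry an SMN2 […]–luciferase reporter in which exon 7 inclusion puts luciferase in frame. Cells were plated 10-12 h before compound addition, then incubated 30-36 h at 37C. ONE-Glo luminescence was read; sodium butyrate at 4.5 mM final served as control.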
The depositor's hits bear a star; ? = inconclusive; / = not tested or not shown; [ ] = remark or other dose. The call rests on the fitted dose curve; in most records, active means well fitted curve in the direction sought with a large enough effect; inconclusive means small, poorly fitted or top-dose-only effect, or another doubt; inactive means no such curve, though single readings can be large; an effect the other way counts as inactive or inconclusive. Potency means the concentration at half of the fitted maximal effect.

SMILES	Luc counter	ELG1 genotox	Rab9 promoter act	NPC1 promoter act	FLuc counter	SMN2 splice up
COC1=C(Nc2ccc(C)cc2)C(=O)c2ccccc2C1=O	-12%	6%	?	?	17µM*	?
Cc1ccc(NC(=O)NCc2ccc3[nH]c(C)cc3c2)cc1	-2%	4%	13%	14%	?	22µM*
CC(=O)N1CCN(c2ccc(NC(=O)c3ccc4c(c3)OCCO4)cc2)CC1	-5%	6%	1%	-1%	?	-17%
O=C(Nc1cccnc1)Nc1cc(Cl)cc(Cl)c1	0%	-5%	-6%	-9%	?	/
Cc1cc(C)c(NC(=O)COc2ccccc2C(=O)Nc2ccc3c(c2)oc2ccccc23)c(C)c1	14%	13%	0%	-4%	13µM*	-4%
COc1ccc(N2CCN(C(=O)Cn3cnc4nc5c(cc4c3=O)CCCC5)CC2)cc1	/	/	/	/	4%	/
Cc1ccc(C(=O)N2CCN(CCc3ccncc3)CC2)cc1	/	/	/	/	-1%	/
CC(C)Oc1ccc(N2C(=O)c3ccccc3C2=O)cc1	-1%	?	0%	1%	7.6µM*	-18%
Cc1oc2ncn(C)c(=O)c2c1C(=O)NCc1ccccc1	/	/	/	/	-6%	/
Cc1ccc(NC(=S)c2ccc(N(C)C)cc2)cc1	-4%	3.7µM*	1.3µM*	0.89µM*	1.7µM*	4.5µM*
COc1ccccc1-c1cc2nc(C)c(CCC(=O)NCCc3ccc(SC)cc3)c(C)n2n1	/	/	/	/	-14%	6%
C#CCn1c(=NC(=O)c2ccc3c(c2)OCCO3)sc2cc(OC)c(OC)cc21	/	/	/	/	-1%	/
O=C(Nc1ccc(C(=O)N2CCN(c3ccccc3)CC2)cc1)c1nsc2ccccc12	/	/	/	/	5.4µM*	/
Clc1ccc(-c2ccc(C=Nc3ccc(N4CCOCC4)cc3)o2)c(Cl)c1	1%	2%	0%	1%	-20%	-23%
COc1ccc(OCC(=O)OCc2cc(=O)n3nc(C4CCCCC4)sc3n2)cc1	/	/	/	/	-4%	/
CN(C)c1ccc(CN(Cc2ccco2)C(=O)COc2ccc(F)cc2)cc1	/	/	/	/	-14%	0%
COC(=O)Nc1ccc2c(c1)ncn2C1CCCCC1	-9%	12%	0%	16%	17µM*	1%
Cc1cccc(Nc2nnc(SCC(=O)NCc3cccs3)s2)c1	-3%	6%	11%	7%	11µM*	5%
CCCCn1c(N)c(N(CCOC)C(=O)CSc2n[nH]c(-c3ccc(OC)cc3)n2)c(=O)[nH]c1=O	/	3%	14%	-6%	24µM*	/
O=C(NC(=S)NCc1cccnc1)c1cc2ccccc2o1	4%	-8%	12%	0%	?	9%
C/C(=C\c1ccccc1)C(=O)Nc1cc(C)on1	-5%	?	?	20%	15µM*	-33%
CC(C)NC(=O)C1CCCN(S(=O)(=O)c2ccc3c(ccn3C)c2)C1 (stereo not drawn)	/	/	/	/	-2%	/
Cc1ccc(COc2ccc(-c3cc(C(F)(F)F)n4nc(C)cc4n3)cc2)cc1	/	/	/	/	-4%	-5%
Cc1cc(O)cc(O)c1C(=O)O	0%	/	/	/	/	7%
Cc1nc(NC(=O)/C=C/c2ccc(Cl)cc2Cl)sc1C(=O)N(C)C	3%	6%	-4%	-3%	?	15%
SMILES	Luc counter	ELG1 genotox	Rab9 promoter act	NPC1 promoter act	FLuc counter	SMN2 splice up
Clc1ccc(-c2ccc(C=Nc3ccc(N4CCOCC4)cc3)o2)cc1	-4%	0%	1%	2%	4.8µM*	-33%
Cc1cccc(-c2nc3cc([N+](=O)[O-])ccc3o2)c1	-29%	16µM*	1.6µM*	3.5µM*	1.7µM*	16µM*
CCC(=O)N1CCc2cc(CNC(=O)c3ccc(F)cc3)ccc21	/	/	/	/	-18%	/
COc1ccc(OC)c(NC(=O)C2CCN(S(=O)(=O)c3ccc4c(c3)CC(C)N4C(C)=O)CC2)c1 (stereo not drawn)	/	-8%	-4%	0%	1%	/
Cc1nnc(NC(=O)c2ccc(S(=O)(=O)N3CCCCC3)cc2)s1	/	3%	/	/	/	/
Fc1ccc(-c2cc3nc4c(c(N5CCOCC5)n3n2)CCCC4)cc1	7%	-3%	-2%	-2%	21µM*	-16%
CCc1cccc(NC(=O)Nc2cccs2)c1	-2%	?	2.8µM*	?	8.5µM*	13µM*
O=C(COC(=O)C1CC1)Nc1ccc(OC(F)F)cc1	-2%	10%	0%	0%	?	-6%
CCN(Cc1ccccc1)c1ncnc2c1cnn2-c1ccc(F)cc1	/	/	/	/	7.6µM*	/
CCOC(=O)C1=C(CN2CCN(c3ccccc3F)CC2)NC(=O)NC1c1ccc(Cl)cc1 (stereo not drawn)	/	/	/	/	-1%	8%
CC(C)c1cc(C(N)=O)c(NC(=O)c2cccc(COc3ccc(Cl)cc3)c2)s1	-5%	0.73µM*	2µM*	0.32µM*	1.5µM*	1.8µM*
O=C(NCC(F)(F)F)Nc1cccnc1	0%	1%	7%	-7%	-1%	-10%
CCC(CC)C(=O)NCCc1cc2cc(C)c(C)cc2[nH]c1=O	2%	-9%	-4%	-5%	0%	15%
COc1cccc(-c2cc(C(=O)Nc3c(C)nn(Cc4ccccc4Cl)c3C)no2)c1	/	/	/	/	-10%	-9%
Cc1cc(C)nc(Nc2nc3ccccc3s2)n1	-2%	?	?	?	?	3.2µM*
CCCc1cc(C(=O)Nc2cccc([N+](=O)[O-])c2)cs1	/	14%	?	?	11µM*	/
Cc1nc2sc3c(c2c(=O)n1N)CCC3	0%	6%	1%	0%	7%	19%
CCOc1ccc(C(=O)NCC(=O)OCC(=O)Nc2ccccc2OCC)cc1	0%	1%	-3%	1%	24µM*	2%
COc1cc(Cl)c(C)cc1NC(=O)CCn1c(=O)c2cccn2c2cccnc21	/	/	/	/	-3%	/
Cc1cc(C(=O)CN2C(=O)NC(C)(c3ccccc3)C2=O)c(C)n1CC1CCCO1 (stereo not drawn)	2%	1%	2%	10%	17µM*	19%
O=C(NCc1ccccn1)C(=O)Nc1ccccc1	-2%	?	?	?	?	18µM*
CCOc1ccc(OCC)c(NS(=O)(=O)c2cc(-c3cc(C)no3)ccc2C)c1	/	/	/	/	3%	/
CC(C)C(=O)Nc1ccc(Sc2ccc(F)cc2)cc1	-1%	0%	-1%	-3%	1%	-8%
O=C(Nc1cc(Br)ccc1O)c1cc(-c2cccs2)on1	/	29%	?	23%	?	/
COc1ccc(C(=O)NCC(=O)OCC(=O)Nc2cc([N+](=O)[O-])ccc2F)cc1	-3%	12%	1%	-2%	24µM*	-1%
CNC(=O)c1cc2cc(OC)ccc2oc1=N	-4%	2%	0%	-7%	-17%	-13%
